In the supplement of paper PMC6555819:

How the values were obtained:
Assay in all cases: PBM binding z-score (relative to random genomic background probes); higher = stronger binding; sequences stand for … in GC…GCGATTGACAGCGTAGAATGAAGG
[1] = test system: FXR:RXRa (NR concentration 270 nM, RXRa partner concentration 90 nM)
Method in brief: (§1)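 Binding z-scores were set against random background probes. The data came from custom Agilent 4×180K protein-binding microarrays carrying double-stranded probes with 34-nt variable regions, incubated 1 h with ligand-free nuclear receptor dimers. Partner-specific antibodies detected binding, and scanned fluorescence was regression-normalized.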

[2] = test system: LXRa:RXRa (NR concentration 270 nM, RXRa partner concentration 90 nM)
Method in brief: as §1

[3] = test system: LXRa homodimer (NR concentration 270 nM)
Method in brief: as §1

[4] = test system: LXRb:RXRa (NR concentration 270 nM, RXRa partner concentration 90 nM)
Method in brief: as §1

[5] = test system: LXRb homodimer (NR concentration 270 nM)
Method in brief: as §1

[6] = test system: PPARa:RXRa (NR concentration 270 nM, RXRa partner concentration 90 nM)
Method in brief: as §1

[7] = test system: PPARg:RXRa (NR concentration 180 nM, RXRa partner concentration 90 nM)
Method in brief: as §1

[8] = test system: PPARg:RXRa 270nM:90nM, anti-RXR (NR concentration 270 nM, RXRa partner concentration 90 nM)
Method in brief: as §1

[9] = test system: PPARg:RXRa 30nM:10nM, anti-RXR (NR concentration 30 nM, RXRa partner concentration 10 nM)
Method in brief: as §1

[10] = test system: PPARg:RXRa 90nM:30nM, anti-RXR (NR concentration 90 nM, RXRa partner concentration 30 nM)
Method in brief: as §1

Row | Sequence | PBM binding z-score [1] | PBM binding z-score [2] | PBM binding z-score [3] | PBM binding z-score [4] | PBM binding z-score [5] | PBM binding z-score [6] | PBM binding z-score [7] | PBM binding z-score [8] | PBM binding z-score [9] | PBM binding z-score [10]
1 | ACTAGCAGGACAAGTTTGGGTCACTCAAACAAAG | 0.14 | 0.146 | -0.00824 | 0.621 | -0.0447 | 1.36 | 0.27 | 0.0968 | -0.0869 | -0.0203
2 | TAGCCTAGGTCAGACCGGGCCAGTATACGCTATA | 2.15 | 1.09 | -0.437 | 0.609 | -0.719 | 1.61 | 0.828 | 0.617 | -0.277 | 0.23
3 | ACTAGCAGGACAAGGGTCACTCAAGATTAGTCCG | 2.6 | 3.07 | 0.432 | 2.76 | 0.105 | 4.3 | 6.63 | 6.93 | 5.71 | 7.29
4 | GCTTGTAGATCAAGGTTAGGAAAGACTAAGCTAA | -0.51 | -0.347 | -0.468 | -0.37 | -0.511 | 0.626 | 0.0578 | 0.548 | -0.199 | 0.557
5 | GCGACTGGGGCATCAGCAGATTACCATAACTTAA | -0.359 | -0.612 | -0.401 | 0.0496 | -0.549 | 0.511 | 1.02 | 0.488 | -0.24 | 0.0962
6 | CTACCAAGGTGAACAAGATCGTTGATTACTATTC | 0.605 | 0.479 | -0.171 | 0.709 | -0.457 | 1.31 | 0.756 | 0.973 | 0.161 | 0.606
7 | CTCGAAAGCTCGGTTGAGGTGAGTATACGGATAA | -0.222 | -0.554 | -0.444 | -0.393 | -0.608 | -0.294 | -0.189 | -0.312 | -0.328 | -0.403
8 | CGAACGAGGGCATGAGATGATAGCAAATGCCGAT | 0.416 | 0.173 | 0.0308 | -0.0144 | -0.705 | 1.22 | 1.5 | 0.73 | 0.325 | 0.278
9 | TCATGTAGATCAGCAGGTTAAGAAAGCTGGCCAA | -0.0707 | 0.39 | -0.338 | 0.259 | -0.58 | 0.606 | -0.175 | 1.5 | 2.67 | 2.16
10 | CCTCGGCGGACAACAGGAGGTCAGAGCTGCCAGA | 0.527 | 1.43 | 1.67 | 1.06 | -1.27 | 1.68 | -0.102 | 0.0174 | -0.988 | -0.415
11 | TCTTGTAGATCAACAGGAGGCTAAGAAAGATCGA | -0.113 | -0.312 | -0.481 | -0.391 | -0.588 | -0.00556 | -0.179 | 1.14 | 2.28 | 1.35
12 | ACTAGTTGGTCGGCTGAGGTCACACACAATTCGG | 3.37 | 2.69 | 1.73 | 2.93 | 0.679 | 3.59 | 1.43 | 2.08 | 0.45 | 1.51
13 | CATGCTAGGTCAATGGTCAGCTAAAGCAGCTCGC | 3.18 | 2.65 | 0.2 | 1.38 | 0.174 | 3.04 | 4.43 | 4.63 | 2.27 | 4.38
14 | ATCTCTAGATAAAAGTTCAGTGAATCCCGAGGAT | 0.0145 | 0.704 | 1.41 | 0.746 | 0.367 | 1.59 | 1.74 | 3.39 | 1.72 | 3.2
15 | ACATGTAGGTTATCGGGTCATTCAGTTTGCGCAT | 3.45 | 3.33 | 1.98 | 3.33 | 1.7 | 4.49 | 6.1 | 5.23 | 2.59 | 4.9
16 | ATCTCTAGGTAACCAAGTTCAGTGACTGCCGAAC | 0.544 | 1.09 | 1.07 | 0.872 | 0.838 | 1.24 | 0.732 | 1.15 | 0.402 | 0.958
17 | ACTTGCAGGCCAAGGGTCACTCAAGATTAGTCCG | 2.94 | 2.83 | 0.304 | 2.98 | 0.0149 | 4.99 | 8.46 | 7.35 | 6.52 | 7.71
18 | TCTAGTTGGTCACCGAGGTCACACACGACGGGTA | 3.85 | 3.58 | 2.2 | 3.85 | 1.18 | 4.41 | 3.75 | 4 | 3.5 | 3.89
19 | ATCTCTAGGTAAAAGTCCAGTGAATCCCGAGGAT | 0.192 | 0.0512 | -0.0646 | -0.297 | 0.61 | 0.598 | 1.24 | 3.02 | 1.28 | 2.94
20 | ACAATGAGGTTACCAAAGATCAGGGAAACGCTTG | 1.97 | 6.4 | 0.286 | 3.25 | 0.572 | 3.26 | 2.36 | 2.11 | 0.698 | 1.61
21 | TCTAGCAGGCGAGAGGGTCACTCAAGAGGTACGG | 0.647 | 0.656 | -0.616 | 1.05 | -1.27 | 2.03 | 0.765 | 1.64 | 1.43 | 1.6
22 | ACTAGCAGGCCAAGGGTCACTCCAGATTAGTCCG | 2.22 | 2.79 | 0.477 | 2.39 | -0.313 | 4 | 7.89 | 7.08 | 5.52 | 7.48
23 | CCTATTAGTTGACCATAAGGGCAACCGGAGCTCG | 0.775 | 0.432 | 0.625 | 0.404 | 0.814 | 0.657 | 0.421 | 0.473 | -0.154 | 0.171
24 | CCTGCTAGGTCATGGTCAGCTTATCTACAGTATG | 3.54 | 2.53 | 0.0847 | 1.71 | -0.512 | 3.19 | 2.2 | 2.64 | 0.566 | 1.77
